The results in this text go back to PubChem BioAssay (NCI).

About 83,000 compounds went through this panel and 20% of them were active in at least one assay; those are over-represented in the sample as a whole.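 The endpoint reported here, percent growth, reads 100 for growth as untreated, 0 for no net growth and -100 for all cells dead.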 Active and inactive are the calls of the source. The calls were made as follows: active = growth percent below 10; inactive = the rest.

The test system of this assay is HL-60(TB) leukemia. The assay is described as follows: NCI-60 one-dose screen, 48 h (100 = growth as untreated, 0 = no growth, -100 = all killed). The conditions noted are these: 10 µM unless noted.
As for `CC1(C)NCCC[C@]2(C)[C@H]3CC[C@H]4[C@H]5[C@H](C(=O)/C=C/c6cccnc6)CCC[C@]5(CO)CC[C@@]4(C)[C@]3(C)CC[C@@H]12`, the growth was 23.9% (inactive).
For `O=c1cc(-c2ccccc2)[nH]c(=S)[nH]1`, the growth was 104% (inactive).
For `C=CC(=O)NCc1cccc(Nc2ncc(Br)c(NCCCNC(=O)C3CCC3)n2)c1`, the growth was -50% (active).
As to `COc1ccc(S(=O)(=O)n2c3ccccc3n3ncc(-c4nnc(C)o4)c23)cc1`, the growth was 12.2% (inactive).
Next, `O=C(NCCCN1CCN(CCCNC(=O)C2CCCCC2)CC1)C1CCCCC1`: 98.9% (inactive); `C=C(C)[C@@H]1CC[C@]2(C(N)=O)CC[C@]3(C)[C@H](CC[C@@H]4[C@@]5(C)C/C(=C/c6cccnc6)[C@H](O)C(C)(C)[C@@H]5CC[C@]43C)[C@@H]12`: 0.0883% [100 µM] (active); `CCCCN(CCCC)C(=O)[C@H](CC)[C@@H]1CC[C@@H](C)[C@@H]([C@H](C)[C@@H](O)[C@@H](C)C(=O)[C@H](CC)C2O[C@]3(C=CC(=O)[C@]4(CC[C@@](C)([C@H]5CC[C@](O)(CC)[C@H](C)O5)O4)O3)[C@H](C)C[C@@H]2C)O1` (stereo not given in full): -1.52% (active).
Take `CCNC(=S)N(Cc1ccccc1)Cc1ccccc1`: the growth was 96.2% (inactive).
Next, `NNc1c2ccccc2nc2ccccc12`: 9.09% (active); `COc1ccc2nc(NC(=O)Nc3c(F)cccc3F)sc2c1`: 79.1% (inactive).
Next, `CC(=O)c1cc(Cl)ccc1O`: 103% (inactive); `COc1ccc(-c2nc(-c3nc4ccc(OC)cc4[nH]3)cc3c2[nH]c2ccccc23)cc1`: 34.7% (inactive).
Consider `CN(C)CCN(Cc1ccccc1)c1ccccc1`, for which the growth is 86.6% (inactive).
Next, `Cc1cc(C(N)=O)cc(C)c1C(=O)OCCCl`: 106% (inactive); `Cc1ccc(S(=O)(=O)Oc2ccc(NC(=O)c3ccc(Cl)cc3)cc2)cc1`: 89.2% (inactive).
Next, `CCOC(=O)c1c(C)cc(=O)oc1C`: 105% (inactive).
Consider `O=C(Nc1sc2c(c1C(=O)O)CCCC2)c1cccc(C(F)(F)F)c1`, for which the growth is 92.9% (inactive).
Next, `Nc1c(C(=O)NC2CCCCC2)sc2nc3c(cc12)C(=O)CCC3`: 95.2% (inactive); `N[C@@H](CO)C(=O)O`: 106% (inactive).
Next, `CN(C)CCCNCc1ccc(-c2ccc(F)c(Cl)c2)o1`: -4.95% (active); `COc1cc2ncnc(Oc3ccc(NC(=O)Nc4ccc(CN5CCOCC5)c(C(F)(F)F)c4)c4ccccc34)c2cc1OC`: -23% (active); `O=c1oc2c(cc1-c1ccc([N+](=O)[O-])cc1)C(O)Oc1ccccc1-2` (stereo not given): 71.9% (inactive).
Next, `O=C(C[n+]1cccc2ccccc21)c1ccc(O)c(O)c1`: -20% (active).
Consider `CCN(CC)CC(=O)Nc1c(C)cccc1C`, for which the growth is 107% (inactive).
For the compound `Clc1nc(-c2ccccn2)nc2sc3c(c12)CCCCCC3`, the growth was 96% (inactive).
Regarding `CC1=C(C(=O)OCc2ccccc2)C(c2ccc3c(c2)OCO3)n2c(nc3ccccc32)N1` (stereo not given), the growth was -14.7% (active).
Take `O=C1/C(=C/c2cn(-c3ccccc3)nc2-c2ccccc2)SC(=S)N1c1ccccc1`: the growth is 103% (inactive).
Next, `COc1ccc(-c2nn(-c3ccc(NC(=O)Nc4ccc(Cl)c(Cl)c4)cc3)cc2-c2ccncc2)cc1Cl`: 5.24% (active); `CC(=N\N=C(N)N)/C(=N/N=C(N)N)c1ccccc1`: 98.7% (inactive).
As for `CC(C)NC(=O)OCc1c(COC(=O)NC(C)C)c(-c2ccc(Cl)c(Cl)c2)n2c1SCC2`, the growth was 7.43% (active).
Next, `COc1ccc(-c2ccc(-c3ccc(C(=N)N)o3)o2)cc1`: -46.2% (active).
Next, `COc1ccc2c(c1)c(-c1nc(-c3ccc4ccccc4c3)cs1)cn2C`: 85.7% (inactive).
For `COc1ccc2[nH]cc(-c3nonc3-c3c[nH]c4ccc(Br)cc34)c2c1`, the growth is 76.1% (inactive).
Next, `O=[N+]([O-])c1ccc(N=Nc2ccccc2)cc1`: 67.1% (inactive); `CC1CCC(C(C)(C)[N+](C)(C)C)CC1` (stereo not given): 104% (inactive).
Next, `CCC12CCC3c4ccc(O)cc4CCC3C1CC(O)C2O` (stereo not given): 63.1% (inactive).
Next, `CCn1c(Cc2ccccc2Nc2c(Cl)cccc2Cl)nnc1SCC(=O)NN1C(=O)/C(=C/c2cc(OC)c(O)c(OC)c2)SC1=S`: -1.07% (active).
For `CC(=O)c1cnc(-c2ccccc2)nc1CBr`, the growth is 41.5% (inactive).
Next, `CC1CN(S(=O)(=O)c2oc(-c3ccc(Cl)cc3)nc2C#N)CC(C)O1` (stereo not given): 23.4% (inactive); `Cn1c([N+](=O)[O-])cnc1/C=C1\Oc2ccc(Br)cc2C1=O`: -12% (active).
